In PubChem BioAssay (NCI):
The panel holds about 83,000 compounds, 20% with a hit somewhere; the sample as a whole holds those more often.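 Values shown are percent growth following 48 h exposure of cells in 96-well plates to a single concentration of compound; below 10 was considered active.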 A number with no mark means an inactive call. Active and inactive are the calls of the source.

Tests used:
Assay in all cases: NCI-60 one-dose screen, 48 h (100 = growth as untreated, 0 = no growth, -100 = all killed)
Settings in all cases: 10 µM unless noted
DU-145 prostate = tested on: DU-145 prostate
K-562 leukemia = tested on: K-562 leukemia
MALME-3M melanoma = tested on: MALME-3M melanoma
MDA-MB-231 breast = tested on: MDA-MB-231 breast
RXF 393 renal = tested on: RXF 393 renal
SF-268 CNS = tested on: SF-268 CNS
SF-295 CNS = tested on: SF-295 CNS
SF-539 CNS = tested on: SF-539 CNS
UACC-257 melanoma = tested on: UACC-257 melanoma
M14 melanoma = tested on: M14 melanoma
HCT-15 colon = tested on: HCT-15 colon
SNB-75 CNS = tested on: SNB-75 CNS
SNB-19 CNS = tested on: SNB-19 CNS
PC-3 prostate = tested on: PC-3 prostate
SK-MEL-5 melanoma = tested on: SK-MEL-5 melanoma
UACC-62 melanoma = tested on: UACC-62 melanoma
LOX IMVI melanoma = tested on: LOX IMVI melanoma
SK-MEL-28 melanoma = tested on: SK-MEL-28 melanoma
HT29 colon = tested on: HT29 colon
U251 CNS = tested on: U251 CNS

Row | Structure (SMILES) | growth (DU-145 prostate) | growth (K-562 leukemia) | growth (MALME-3M melanoma) | growth (MDA-MB-231 breast) | growth (RXF 393 renal) | growth (SF-268 CNS) | growth (SF-295 CNS) | growth (SF-539 CNS) | growth (UACC-257 melanoma) | growth (M14 melanoma) | growth (HCT-15 colon) | growth (SNB-75 CNS) | growth (SNB-19 CNS) | growth (PC-3 prostate) | growth (SK-MEL-5 melanoma) | growth (UACC-62 melanoma) | growth (LOX IMVI melanoma) | growth (SK-MEL-28 melanoma) | growth (HT29 colon) | growth (U251 CNS)
1 | COc1ccc(Nc2nnc(-c3ccc(OC)c(OC)c3)o2)cc1 | 90.9% | 80.2% | 106% | 55.7% | 102% | 80.8% | 101% | 92.1% | 102% | 100% | 80.3% | 97.5% | 97.5% | 70.7% | 89% | 90.2% | 59.2% | 106% |  | 
2 | CC1=C2[C@@H](CC1)[C@]1(C)O[C@@](C(C)C)(C[C@H]1OC(=O)[C@H](C)O)[C@H]2OC(=O)/C=C/c1ccccc1 | 105% | 68.7% | 101% | 83.1% | 30.8% | 41% | 78.7% | 96.8% | 90.5% | 87.2% | 83.6% | 66.4% | 85.1% | 58.3% | 90.3% | 66% | 84.6% | 108% | 82.8% | 
3 | Cn1cc(-c2nonc2-c2cn(C)c3ccccc23)c2ccccc21 | 16.3% | 9.77% (active) | 53.4% | 23.2% | 1.39% (active) | 48.1% | 17.5% | -21.6% (active) | 65.7% | 6.28% (active) | 30.2% | 2.13% (active) | 24.7% | 26.2% | 26.2% | 30.6% | 48.5% | 57.4% |  | 18.8%
4 | COC(=O)[C@]1(C)CCC[C@]2(C)[C@H]3C[C@H]4C(C(C)C)=C[C@]3(CC[C@H]21)[C@@H]1C(=O)CC[C@H](OCCC#N)[C@@H]14 | 89.2% | 89.9% | 85.9% | 73.9% | 55.5% | 74.3% | 77.7% | 91.7% | 99.1% | 82.5% | 84.9% | 87.6% | 89.6% | 34.5% | 79.4% | 69.3% | 90.3% | 101% |  | 77.6%
5 | COc1ccc(C/C(C)=C(\c2ccc(Cl)cc2)c2ccc(OCCN3CCCCC3)cc2)cc1 | 110% | 67.3% | 106% | 93.3% | 85.1% | 99.6% | 101% | 93.6% | 104% | 93.3% | 84.3% | 89.3% | 93.5% | 94.6% | 107% | 83.8% | 104% | 101% |  | 92.1%
6 | CCCOC(=O)Nc1nc2ccc(SCC(C)C)cc2s1 | 57.8% | 20.8% | 38.7% | 62.7% | 28.2% | 52.7% | 32.4% | 26.9% | 58.7% | 34% | 26.6% | 28.6% | 53.9% | 45.9% | 27.6% | 18.9% | 40.8% | 64.9% |  | 49.2%
7 | O=C1C(Cl)=C(Nc2ccc(S(=O)(=O)N3CCOCC3)cc2)C(=O)c2ccccc21 | 101% | 6.71% (active) | 71.6% | 31.3% | 56.4% | 78.3% | 99.7% | 2.06% (active) | 66.4% | 44.2% | 36.2% | 71.3% | 96.9% | 46% | 86.8% | 29.7% | 35.3% | 47.5% |  | 44.6%
8 | O=C(COc1ccc(-c2nc3cc(Cl)c(Cl)cc3[nH]2)cc1)N=Nc1c(O)[nH]c2ccc(Cl)cc12 | 74.6% | 5.55% (active) | 49.5% | 76.8% | 77.6% | 89.4% | 74.8% | 84.2% | 105% | 66.5% | 80.3% | 68.5% | 56.7% | 61.2% | 85.6% | 91.6% | 60.8% | 73.7% |  | 34.2%
9 | Cc1cc(=O)oc2cc(OCc3nn4c(Nc5nc6ccccc6s5)c(-c5ccccc5)nc4s3)ccc12 | 97.7% | -59.3% (active) | 93.7% | 83.1% | 102% | 86.1% | 90.2% | 96.1% | 93.9% | 100% | 91.3% | 84.4% | 74.7% | 87% | 99.2% | 84.4% | 95.8% | 102% |  | 96.7%
10 | COCCn1cc(-c2csc(-c3cn(C)c4ccc(Br)cc34)n2)c2cccnc21 | 62.5% | -9.15% (active) | 96.6% | 42.9% | 68.8% | 64.8% | 33.9% | 70.1% | 63.7% | 42.9% | 12.1% | 75.6% | 78.5% | 38.1% | 71% |  | -55.1% (active) | 74.9% |  | 51.4%
11 | Cc1ccc(C)n1-c1ccccc1-n1c(C)ccc1C | 111% | 101% | 120% | 90.8% | 109% | 98.6% | 92.9% | 104% | 103% | 112% | 115% | 87.2% | 108% | 98.7% | 104% | 87.5% | 90.9% | 93.6% | 103% | 
12 | CN1C(=O)/C(=C\c2nc([P+](c3ccccc3)(c3ccccc3)c3ccccc3)c(N3CCOCC3)o2)SC1=S | 100% | 17.2% | -10.8% (active) | 54.8% | 98.1% | 97.3% | 103% | 63% | 61.1% | 47% | 91.3% | 92.1% | 12.5% | 46.1% | 78.4% | -3.31% (active) | 86.1% | 11% |  | 66.2%
